Results from PubChem BioAssay (NCI).
Compounds without any hit were thinned out: in the full panel of roughly 83,000, 20% have a hit.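 The endpoint reported here, percent growth, reads 100 for growth as untreated, 0 for no net growth and -100 for all cells dead.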 Active and inactive are the calls of the source. How the source made its calls: active means growth percent below 10; inactive means the rest.

Legend:
Test in all cases: NCI-60 one-dose screen, 48 h (100 = growth as untreated, 0 = no growth, -100 = all killed)
Settings in all cases: 10 µM unless noted
SR leukemia = tested on: SR leukemia
RPMI-8226 leukemia = tested on: RPMI-8226 leukemia
OVCAR-8 ovarian = tested on: OVCAR-8 ovarian
OVCAR-5 ovarian = tested on: OVCAR-5 ovarian
OVCAR-4 ovarian = tested on: OVCAR-4 ovarian
SK-OV-3 ovarian = tested on: SK-OV-3 ovarian
IGROV1 ovarian = tested on: IGROV1 ovarian
OVCAR-3 ovarian = tested on: OVCAR-3 ovarian
HS 578T breast = tested on: HS 578T breast
NCI/ADR-RES ovarian = tested on: NCI/ADR-RES ovarian
T-47D breast = tested on: T-47D breast
BT-549 breast = tested on: BT-549 breast
MDA-MB-435 melanoma = tested on: MDA-MB-435 melanoma
SW-620 colon = tested on: SW-620 colon
MCF7 breast = tested on: MCF7 breast
HCT-116 colon = tested on: HCT-116 colon
HCC-2998 colon = tested on: HCC-2998 colon
KM12 colon = tested on: KM12 colon

Measured: growth

Cc1cc([N+](=O)[O-])ccc1NC(=O)c1ccc2c(c1)nc(-c1ccccc1)n2C1CCCCC1
inactive: SR leukemia 39.5% | RPMI-8226 leukemia 76.2% | OVCAR-8 ovarian 87.6% | OVCAR-5 ovarian 95.5% | OVCAR-4 ovarian 95.2% | SK-OV-3 ovarian 100% | IGROV1 ovarian 111% | OVCAR-3 ovarian 92.8% | HS 578T breast 88.1% | NCI/ADR-RES ovarian 87.9% | T-47D breast 59.8% | BT-549 breast 77.1% | MDA-MB-435 melanoma 92.2% | SW-620 colon 97.6% | MCF7 breast 77% | HCT-116 colon 65.7% | HCC-2998 colon 88.3% | KM12 colon 69.3%

CC(=O)c1ccc(Nc2nccc(-c3ccc(Cl)cc3)n2)cc1
inactive: SR leukemia 58.3% | RPMI-8226 leukemia 93.6% | OVCAR-8 ovarian 91.7% | OVCAR-5 ovarian 91.6% | OVCAR-4 ovarian 105% | SK-OV-3 ovarian 108% | IGROV1 ovarian 103% | OVCAR-3 ovarian 109% | HS 578T breast 95% | NCI/ADR-RES ovarian 96.1% | T-47D breast 80.2% | BT-549 breast 100% | MDA-MB-435 melanoma 104% | SW-620 colon 92.6% | MCF7 breast 76.8% | HCT-116 colon 62.9% | HCC-2998 colon 114% | KM12 colon 94.7%

Oc1ccc(C(c2ccc(O)cc2)c2ccc(Cl)cn2)cc1
active: OVCAR-8 ovarian -11.1% | OVCAR-4 ovarian -14.8% | OVCAR-3 ovarian -34.5% | HS 578T breast -29.9% | NCI/ADR-RES ovarian -36.1% | T-47D breast -34.4% | BT-549 breast -30.1% | MCF7 breast -17.3% | HCC-2998 colon 1.05%
inactive: SR leukemia 90% | RPMI-8226 leukemia 98.2% | OVCAR-5 ovarian 72.7% | SK-OV-3 ovarian 86.8% | IGROV1 ovarian 28.9% | MDA-MB-435 melanoma 101% | SW-620 colon 106% | HCT-116 colon 27.6% | KM12 colon 20.8%

Cc1ccc2c(n1)C[C@H](C(C)(C)O)CC[C@H]2C
inactive: SR leukemia 107% | RPMI-8226 leukemia 110% | OVCAR-8 ovarian 101% | OVCAR-5 ovarian 94.7% | OVCAR-4 ovarian 99.6% | SK-OV-3 ovarian 99.1% | IGROV1 ovarian 104% | OVCAR-3 ovarian 113% | HS 578T breast 111% | NCI/ADR-RES ovarian 104% | T-47D breast 96.5% | BT-549 breast 112% | MDA-MB-435 melanoma 102% | SW-620 colon 104% | MCF7 breast 94.6% | HCT-116 colon 97.4% | HCC-2998 colon 102% | KM12 colon 109%

CC(=O)c1c(/C=C/c2ccc(C)cc2)c2ccccc2[nH]c1=O
inactive: SR leukemia 99.5% | RPMI-8226 leukemia 91.5% | OVCAR-8 ovarian 86.8% | OVCAR-5 ovarian 100% | OVCAR-4 ovarian 88.9% | SK-OV-3 ovarian 90.2% | IGROV1 ovarian 57.4% | OVCAR-3 ovarian 92.5% | HS 578T breast 85.9% | NCI/ADR-RES ovarian 85.8% | T-47D breast 85.7% | BT-549 breast 95.1% | MDA-MB-435 melanoma 96.1% | SW-620 colon 95.1% | MCF7 breast 88.7% | HCT-116 colon 91.7% | HCC-2998 colon 96.5% | KM12 colon 100%

CN(Cc1ccccc1)c1nc(Cl)c(C2CC(c3ccc(Cl)cc3)=NN2c2cc(Cl)cc(Cl)c2)s1 (stereo unspecified)
inactive: SR leukemia 109% | RPMI-8226 leukemia 81.4% | OVCAR-8 ovarian 106% | OVCAR-5 ovarian 113% | OVCAR-4 ovarian 97.6% | SK-OV-3 ovarian 92.9% | IGROV1 ovarian 102% | OVCAR-3 ovarian 109% | HS 578T breast 116% | NCI/ADR-RES ovarian 102% | T-47D breast 84.9% | BT-549 breast 101% | MDA-MB-435 melanoma 103% | SW-620 colon 98.8% | MCF7 breast 79.8% | HCT-116 colon 88.6% | HCC-2998 colon 90.9% | KM12 colon 103%

COc1ccc(C2=NN(C=O)C(c3ccc(Oc4nc5c(c(=O)n(C)c(=O)n5C)n4C)c(OC)c3)C2)cc1 (stereo unspecified)
inactive: SR leukemia 83.9% | RPMI-8226 leukemia 79.6% | OVCAR-8 ovarian 85.2% | OVCAR-5 ovarian 96.6% | OVCAR-4 ovarian 72.3% | SK-OV-3 ovarian 114% | IGROV1 ovarian 87.7% | OVCAR-3 ovarian 101% | HS 578T breast 89.6% | NCI/ADR-RES ovarian 63.4% | T-47D breast 75.5% | BT-549 breast 96.9% | MDA-MB-435 melanoma 61.2% | SW-620 colon 104% | MCF7 breast 77.1% | HCT-116 colon 83% | HCC-2998 colon 82.3% | KM12 colon 87.5%

O=C(Nc1ccc2[nH]ncc2c1)c1csc(Nc2ccccc2)n1
active: RPMI-8226 leukemia 7.99% | MDA-MB-435 melanoma -11.9%
inactive: SR leukemia 22.8% | OVCAR-8 ovarian 35.9% | OVCAR-5 ovarian 64.5% | OVCAR-4 ovarian 61.6% | SK-OV-3 ovarian 50.7% | IGROV1 ovarian 54.9% | OVCAR-3 ovarian 13.1% | HS 578T breast 38.3% | NCI/ADR-RES ovarian 16.5% | T-47D breast 37.1% | BT-549 breast 62% | SW-620 colon 21% | MCF7 breast 14.1% | HCT-116 colon 35.3% | HCC-2998 colon 62.5% | KM12 colon 27.7%

C=C(C)[C@@H]1CC[C@]2(COC(=O)c3cccnc3)CC[C@]3(C)[C@H](CC[C@@H]4[C@@]5(C)CCCN(C(=O)c6cccnc6)C(C)(C)[C@@H]5CC[C@]43C)[C@@H]12
inactive: SR leukemia 11.3% | RPMI-8226 leukemia 14% | OVCAR-8 ovarian 26.9% | OVCAR-5 ovarian 53.9% | OVCAR-4 ovarian 37.6% | SK-OV-3 ovarian 53.1% | IGROV1 ovarian 42.8% | OVCAR-3 ovarian 32.9% | HS 578T breast 59% | NCI/ADR-RES ovarian 42.7% | T-47D breast 31.3% | BT-549 breast 51.9% | MDA-MB-435 melanoma 38.3% | SW-620 colon 32.2% | MCF7 breast 25.6% | HCT-116 colon 28.1% | HCC-2998 colon 50.1% | KM12 colon 31.2%

CCOc1ccc(N2C(=O)CCSC2=S)cc1
inactive: SR leukemia 116% | RPMI-8226 leukemia 104% | OVCAR-8 ovarian 104% | OVCAR-5 ovarian 107% | OVCAR-4 ovarian 109% | SK-OV-3 ovarian 101% | IGROV1 ovarian 99.1% | OVCAR-3 ovarian 114% | HS 578T breast 105% | NCI/ADR-RES ovarian 105% | T-47D breast 104% | BT-549 breast 108% | MDA-MB-435 melanoma 98% | SW-620 colon 104% | MCF7 breast 100% | HCT-116 colon 112% | HCC-2998 colon 104% | KM12 colon 107%

CC(=O)OCCOc1cc(Cl)c(Cl)cc1Cl
inactive: SR leukemia 97.2% | RPMI-8226 leukemia 93.3% | OVCAR-8 ovarian 103% | OVCAR-5 ovarian 90.6% | OVCAR-4 ovarian 108% | SK-OV-3 ovarian 107% | IGROV1 ovarian 130% | OVCAR-3 ovarian 118% | HS 578T breast 103% | NCI/ADR-RES ovarian 105% | T-47D breast 101% | BT-549 breast 91.7% | MDA-MB-435 melanoma 106% | SW-620 colon 104% | MCF7 breast 104% | HCT-116 colon 102% | HCC-2998 colon 97.9% | KM12 colon 103%

COc1cc(C2=Nc3c(N)nc(N)nc3NC(c3cccc(Nc4ccnc5cc(C(F)(F)F)ccc45)c3)C2)cc(OC)c1OC (stereo unspecified)
active: SR leukemia 0.109%
inactive: RPMI-8226 leukemia 10.8% | OVCAR-8 ovarian 68.8% | OVCAR-5 ovarian 129% | OVCAR-4 ovarian 74.7% | SK-OV-3 ovarian 88.1% | IGROV1 ovarian 65.6% | OVCAR-3 ovarian 83.5% | HS 578T breast 62.7% | NCI/ADR-RES ovarian 95.3% | T-47D breast 95.4% | BT-549 breast 112% | MDA-MB-435 melanoma 69.2% | SW-620 colon 78.7% | MCF7 breast 37.3% | HCT-116 colon 48.9% | HCC-2998 colon 77.2% | KM12 colon 66.4%

O=C1C=CC2(O)OC(c3ccccc3)CC(=O)C2=C1O (stereo unspecified)
active: OVCAR-3 ovarian 1.12%
inactive: SR leukemia 56.2% | RPMI-8226 leukemia 64.3% | OVCAR-8 ovarian 82% | OVCAR-5 ovarian 96.4% | OVCAR-4 ovarian 79.5% | SK-OV-3 ovarian 106% | IGROV1 ovarian 90.9% | HS 578T breast 102% | NCI/ADR-RES ovarian 86% | T-47D breast 83.6% | BT-549 breast 74% | MDA-MB-435 melanoma 87.7% | SW-620 colon 102% | MCF7 breast 86% | HCT-116 colon 82.9% | HCC-2998 colon 101% | KM12 colon 15.9%

Cc1c2ccncc2c(C)c2c1c1ccccc1n2CCCCCC(=O)O
inactive: SR leukemia 65.1% | RPMI-8226 leukemia 86.3% | OVCAR-8 ovarian 79.5% | OVCAR-5 ovarian 109% | OVCAR-4 ovarian 94.3% | SK-OV-3 ovarian 95.6% | IGROV1 ovarian 76.9% | OVCAR-3 ovarian 93.1% | HS 578T breast 88.5% | NCI/ADR-RES ovarian 80.1% | T-47D breast 86.5% | BT-549 breast 89.4% | MDA-MB-435 melanoma 99.2% | SW-620 colon 82.4% | MCF7 breast 77.6% | HCT-116 colon 75.8% | HCC-2998 colon 104% | KM12 colon 82.3%

O=C(N/N=C/c1ccccc1Cl)c1ccccc1Nc1ccnc(C(F)(F)F)c1
inactive: HS 578T breast 19.3% | BT-549 breast 15.7% | MDA-MB-435 melanoma 14.6% | SW-620 colon 16.6% | HCT-116 colon 13.3% | KM12 colon 10.4%
active: SR leukemia -3.24% | RPMI-8226 leukemia -34.9% | OVCAR-8 ovarian 7.58% | OVCAR-5 ovarian 6.58% | OVCAR-4 ovarian -1.98% | SK-OV-3 ovarian -8.48% | IGROV1 ovarian 9.79% | OVCAR-3 ovarian 3.44% | NCI/ADR-RES ovarian 4.04% | T-47D breast -14.3% | MCF7 breast 9.9% | HCC-2998 colon -20.7%

Nc1ccc(N)c2c1C(=O)c1cccc([N+](=O)[O-])c1C2=O
active: SR leukemia -9.26% | HCC-2998 colon -60.6%
inactive: RPMI-8226 leukemia 42.8% | OVCAR-8 ovarian 41.4% | OVCAR-5 ovarian 70.2% | OVCAR-4 ovarian 60.9% | SK-OV-3 ovarian 27.6% | IGROV1 ovarian 18.6% | OVCAR-3 ovarian 58.7% | HS 578T breast 37.6% | NCI/ADR-RES ovarian 49.4% | T-47D breast 38.2% | BT-549 breast 21.6% | MDA-MB-435 melanoma 67.3% | SW-620 colon 51.5% | MCF7 breast 16.5% | HCT-116 colon 19.7% | KM12 colon 42%

COc1cc2c(c(OC)c1OC)CCC(c1cccc(NC(=O)c3cccc(Cl)c3)c1)O2 (stereo unspecified)
inactive: SR leukemia 60.3% | RPMI-8226 leukemia 64.9% | OVCAR-8 ovarian 95.6% | OVCAR-5 ovarian 92.8% | OVCAR-4 ovarian 81.1% | SK-OV-3 ovarian 72.9% | IGROV1 ovarian 86.8% | OVCAR-3 ovarian 92% | HS 578T breast 76.3% | NCI/ADR-RES ovarian 90.5% | T-47D breast 59.1% | BT-549 breast 97.2% | MDA-MB-435 melanoma 89.9% | SW-620 colon 93.9% | MCF7 breast 84.4% | HCT-116 colon 87.7% | HCC-2998 colon 100% | KM12 colon 97.1%
